Reference: PubChem BioAssay AID1159580 (chemical genetic matrix, 2015)
Screen size: about 5,500 compounds; about 2,000 (36%) were called active. About 18% were inconclusive and are not listed. Cut-off read from the data, not from the text of the source: active = normalized growth mostly below about 0.91 (no sharp cut-off); inconclusive = no clear call, values can overlap the other calls; inactive = mostly above about 0.92. The list shows a part of the results.

Assay: chemical genetic growth profiling, strain panel (AID 1159580);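 note: tested at 20 µM; growth read once vehicle control cultures reached saturation at 30 °C; 1 = growth at the plate median or of vehicle wells; lower values mean less growth of the strain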
Settings: S. cerevisiae deletion strains, growth OD
[1] = locus YAR019C, strain CDC15, stronger effect = lower value
[2] = locus YBL105C, strain PKC1, stronger effect = lower value
[3] = locus YBR135W, strain CKS1, stronger effect = lower value
[4] = locus YBR136W, strain MEC1, stronger effect = lower value
[5] = locus YBR160W, strain CDC28, stronger effect = lower value
[6] = locus YDL017W, strain CDC7, stronger effect = lower value
[7] = locus YDL028C, strain MPS1, stronger effect = lower value
[8] = locus YDL101C, strain DUN1, stronger effect = lower value
[9] = locus YDL108W, strain KIN28, stronger effect = lower value
[10] = locus YDL132W, strain cdc53, stronger effect = lower value
[11] = locus YDL214C, strain PRR2, stronger effect = lower value
[12] = locus YDR052C, strain DBF4, stronger effect = lower value
[13] = locus YDR054C, strain cdc34, stronger effect = lower value
[14] = locus YDR226W, strain ADK1, stronger effect = lower value
[15] = locus YDR477W, strain SNF1, stronger effect = lower value
[16] = locus YER123W, strain YCK3, stronger effect = lower value
[17] = locus YER133W, strain GLC7, stronger effect = lower value
[18] = locus YFL009W, strain cdc4, stronger effect = lower value
[19] = locus YFL029C, strain CAK1, stronger effect = lower value
[20] = locus YFR003C, strain YPI1, stronger effect = lower value
[21] = locus YFR019W, strain FAB1, stronger effect = lower value
[22] = locus YFR028C, strain CDC14, stronger effect = lower value
[23] = locus YGR040W, strain KSS1, stronger effect = lower value
[24] = locus YGR052W, strain FMP48, stronger effect = lower value
[25] = locus YGR092W, strain DBF2, stronger effect = lower value
[26] = locus YHR030C, strain SLT2, stronger effect = lower value
[27] = locus YHR079C, strain IRE1, stronger effect = lower value
[28] = locus YHR082C, strain KSP1, stronger effect = lower value
[29] = locus YHR205W, strain SCH9, stronger effect = lower value
[30] = locus YIL147C, strain SLN1, stronger effect = lower value
[31] = locus YJL095W, strain BCK1, stronger effect = lower value
[32] = locus YJL128C, strain PBS2, stronger effect = lower value
[33] = locus YJL157C, strain FAR1, stronger effect = lower value
[34] = locus YJR016C, strain ILV3, stronger effect = lower value
[35] = locus YJR066W, strain TOR1 (second series), stronger effect = lower value
[36] = locus YJR066W, strain TOR1, stronger effect = lower value
[37] = locus YKL048C, strain ELM1, stronger effect = lower value
[38] = locus YKL067W, strain YNK1, stronger effect = lower value
[39] = locus YKL101W, strain HSL1, stronger effect = lower value
[40] = locus YKL193C, strain SDS22, stronger effect = lower value
[41] = locus YKL203C, strain TOR2, stronger effect = lower value
[42] = locus YLR113W, strain HOG1, stronger effect = lower value
[43] = locus YLR133W, strain CKI1, stronger effect = lower value
[44] = locus YLR403W, strain SFP1, stronger effect = lower value
[45] = locus YML070W, strain DAK1, stronger effect = lower value
[46] = locus YMR001C, strain CDC5, stronger effect = lower value
[47] = locus YMR205C, strain PFK2 (second series), stronger effect = lower value
[48] = locus YMR277W, strain FCP1, stronger effect = lower value
[49] = locus YNL006W, strain LST8, stronger effect = lower value
[50] = locus YNL020C, strain ARK1, stronger effect = lower value
[51] = locus YNL161W, strain CBK1, stronger effect = lower value
[52] = locus YNL183C, strain NPR1, stronger effect = lower value
[53] = locus YNL207W, strain RIO2, stronger effect = lower value
[54] = locus YNL222W, strain SSU72, stronger effect = lower value
[55] = locus YNL307C, strain MCK1 (second series), stronger effect = lower value
[56] = locus YOL078W, strain AVO1, stronger effect = lower value
[57] = locus YOL136C, strain PFK27, stronger effect = lower value
[58] = locus YOR061W, strain CKA2, stronger effect = lower value
[59] = locus YOR119C, strain RIO1, stronger effect = lower value
[60] = locus YOR231W, strain MKK1, stronger effect = lower value
[61] = locus YOR329C, strain SCD5, stronger effect = lower value
[62] = locus YPL031C, strain PHO85, stronger effect = lower value
[63] = locus YPL153C, strain RAD53, stronger effect = lower value
[64] = locus YPL204W, strain HRR25, stronger effect = lower value
[65] = locus YPL209C, strain IPL1, stronger effect = lower value
[66] = locus YPL256C, strain CLN2, stronger effect = lower value
[67] = locus YPR025C, strain CCL1, stronger effect = lower value
[68] = locus YPR106W, strain ISR1, stronger effect = lower value
[69] = locus YPR111W, strain DBF20, stronger effect = lower value
[70] = strain NNK1, stronger effect = lower value
[71] = strain TSCII, stronger effect = lower value
[72] = locus YGR078C, strain PAC10, stronger effect = lower value
[73] = locus YGR229C, strain SMI1, stronger effect = lower value
[74] = locus YJR075W, strain HOC1, stronger effect = lower value
[75] = locus YMR263W, strain SAP30, stronger effect = lower value
[76] = locus YMR307W, strain GAS1, stronger effect = lower value
[77] = locus YNL153C, strain GIM3, stronger effect = lower value
[78] = locus YPL241C, strain CIN2, stronger effect = lower value

Measured: normalized growth

CC(C)(C)c1csc(NC(=O)c2ccc(Cl)cc2Cl)n1
inactive: [1] 0.974 | [2] 0.976 | [3] 0.981 | [4] 0.971 | [5] 0.983 | [6] 0.973 | [7] 0.978 | [8] 0.962 | [9] 0.98 | [10] 0.978 | [11] 0.919 | [12] 0.991 | [13] 0.961 | [14] 0.97 | [15] 0.963 | [16] 0.95 | [17] 0.94 | [18] 0.966 | [19] 0.973 | [20] 0.964 | [21] 0.972 | [22] 0.975 | [23] 0.954 | [24] 0.938 | [25] 0.93 | [26] 0.867 | [27] 0.819 | [28] 0.98 | [29] 0.805 | [30] 0.973 | [31] 0.785 | [32] 0.864 | [33] 0.964 | [34] 0.978 | [35] 0.976 | [36] 0.993 | [37] 0.938 | [38] 0.939 | [39] 0.901 | [40] 0.958 | [41] 1.01 | [43] 0.968 | [44] 0.913 | [45] 0.9 | [46] 0.972 | [47] 0.931 | [48] 0.97 | [49] 0.98 | [50] 0.943 | [51] 0.974 | [52] 0.953 | [53] 0.967 | [54] 0.961 | [55] 0.91 | [56] 0.969 | [57] 0.917 | [58] 0.956 | [59] 1.01 | [60] 0.898 | [61] 0.975 | [62] 0.948 | [63] 0.946 | [64] 0.966 | [65] 0.982 | [67] 0.977 | [68] 0.958 | [69] 0.946 | [70] 0.938 | [71] 0.972
active: [42] 0.716 | [66] 0.843

CC(C)(C)c1csc(NNC(=O)c2ccc(Cl)cc2)n1
inactive: [1] 0.978 | [2] 0.979 | [3] 0.954 | [4] 0.981 | [5] 0.966 | [6] 0.978 | [7] 0.98 | [8] 0.968 | [9] 0.974 | [10] 0.968 | [11] 0.884 | [12] 0.984 | [13] 0.958 | [14] 0.975 | [15] 0.925 | [16] 0.795 | [17] 0.913 | [18] 0.966 | [19] 0.963 | [20] 0.982 | [21] 0.92 | [22] 0.96 | [23] 0.883 | [24] 0.923 | [25] 0.871 | [27] 0.891 | [28] 0.911 | [29] 0.882 | [30] 0.984 | [31] 0.863 | [32] 0.921 | [33] 0.885 | [34] 0.964 | [35] 0.946 | [36] 0.904 | [37] 0.892 | [38] 0.885 | [39] 0.829 | [40] 0.967 | [41] 0.958 | [43] 0.872 | [44] 0.861 | [45] 0.814 | [46] 0.974 | [47] 0.872 | [48] 0.975 | [49] 0.982 | [50] 0.884 | [51] 0.969 | [52] 0.837 | [53] 0.96 | [54] 0.963 | [55] 0.899 | [56] 0.962 | [57] 0.868 | [58] 0.899 | [59] 0.967 | [60] 0.812 | [61] 0.97 | [62] 0.912 | [63] 0.895 | [64] 0.914 | [65] 0.966 | [67] 0.964 | [68] 0.954 | [69] 0.949 | [70] 0.957 | [71] 0.969
active: [42] 0.756 | [66] 0.769

CC(C)(C)OC(=O)NC1CCN(C(=O)c2ccc(Cl)cc2Cl)CC1
inactive: locus YAL013W, strain DEP1, stronger effect = lower value 1 | locus YBR229C, strain ROT2, stronger effect = lower value 0.993 | locus YCL061C, strain MRC1, stronger effect = lower value 1.01 | [8] 0.995 | locus YDL134C, strain PPH21, stronger effect = lower value 0.999 | locus YDR150W, strain NUM1, stronger effect = lower value 0.95 | locus YEL061C, strain CIN8, stronger effect = lower value 1 | [72] 1 | [73] 1.01 | [26] 1.11 | locus YHR087W, strain rtc3, stronger effect = lower value 0.996 | locus YJL187C, strain SWE1, stronger effect = lower value 1.01 | locus YJR043C, strain POL32, stronger effect = lower value 0.997 | [74] 0.999 | locus YKL190W, strain CNB1, stronger effect = lower value 1.01 | locus YLR039C, strain RIC1, stronger effect = lower value 1.02 | locus YLR058C, strain SHM2 (second series), stronger effect = lower value 1 | locus YLR085C, strain ARP6, stronger effect = lower value 1.03 | locus YLR262C, strain YPT6, stronger effect = lower value 1.09 | locus YML094W, strain GIM5, stronger effect = lower value 1.04 | locus YMR219W, strain ESC1, stronger effect = lower value 0.996 | [75] 0.989 | [76] 0.824 | locus YNL128W, strain TEP1, stronger effect = lower value 1.01 | [77] 1 | locus YNL298W, strain CLA4 (second series), stronger effect = lower value 1.01 | locus YNL322C, strain KRE1, stronger effect = lower value 0.995 | locus YNR030W, strain Alg12, stronger effect = lower value 1.02 | locus YPL055C, strain LGE1, stronger effect = lower value 1.08 | [78] 1.01 | locus YPR135W, strain CTF4, stronger effect = lower value 1

Cc1cc(NC(=O)Nc2ccc3c(ccn3C)c2)sn1
inactive: locus YAL040C, strain CLN3, stronger effect = lower value 0.993 | locus YDR363W, strain ESC2, stronger effect = lower value 1.02 | locus YER002W, strain NOP16, stronger effect = lower value 0.992 | [72] 0.999 | [73] 1 | [74] 1 | [75] 0.968 | [76] 0.996 | [77] 1.04 | locus YNL175C, strain NOP13, stronger effect = lower value 1.02 | locus YNL197C, strain WHI3, stronger effect = lower value 0.983 | locus YNL224C, strain SQS1, stronger effect = lower value 0.996 | locus YOR083W, strain WHI5 (second series), stronger effect = lower value 1.01 | [78] 0.992
